Sensor-assay potency score (higher = more potent) data for 40 sequences are collected here from the OligoGym collection.
Note: reference of the scale not given here.

The target of one experiment is ENTHD1. The experiment can be described thus: pooled miR-30 sensor sort-seq; sequence = guide strand. As to conditions: shRNA.
Turning to TAGAAGACAACTGTTGATGGGA, the sensor-assay potency score (higher = more potent) stood at 0.377.

TTTAACTCCTAACACTAGCATC displayed a sensor-assay potency score (higher = more potent) of -1.32.

Take TTACAATCTCCTTCACTCGGTC: the sensor-assay potency score (higher = more potent) came to 0.0777.

Turning to TATACTTCTTCTCTGAAGCAGA, the sensor-assay potency score (higher = more potent) was -0.435.

On to TAGAAAACAATATAGAGTGGGA, for which the sensor-assay potency score (higher = more potent) turned out to be 0.012.

Sequence TTGTGAACTATTCAGACTCATG yielded a sensor-assay potency score (higher = more potent) of -1.36.

TACTTGACCAACATGCTGGTAA registered a sensor-assay potency score (higher = more potent) of 0.494.

TAGTTTGAAAGATACTTGCTAA displayed a sensor-assay potency score (higher = more potent) of -0.328.

Regarding TTATCATCCATCTGAATGCTGG, the sensor-assay potency score (higher = more potent) is -0.718.

The target of the next experiment is ENTPD8. Described as above. Particulars: shRNA.
TAGACGCTGTAGTCGGAGCCGT displayed a sensor-assay potency score (higher = more potent) of -0.675.

As to TAGCCGCTGAGGTAGCACGGGT, the sensor-assay potency score (higher = more potent) is -0.869.

In turn, TAGTCGGAGCCGTAGAGGCGAA gave a sensor-assay potency score (higher = more potent) of -1.54.

TAGCTGTGAGTGTAGACGCTGT returned a sensor-assay potency score (higher = more potent) of 0.245.

The sequence TCAAACACGATCCCAAACTTGA returned a sensor-assay potency score (higher = more potent) of -0.982.

Turning to TCAACTGTGAGGTTCTGGGGGA, the sensor-assay potency score (higher = more potent) was determined as 0.228.

The sequence TTCAACTGTGAGGTTCTGGGGG came in with a sensor-assay potency score (higher = more potent) of 0.121.

Consider TCAGCATCTGGTCCCGTCCAAA, for which the sensor-assay potency score (higher = more potent) was -1.74.

Regarding TTGCCTGTCCCTTCAACTGTGA, the sensor-assay potency score (higher = more potent) is -0.84.

Take TAGTTGACAGTGATCCAACCAA: the sensor-assay potency score (higher = more potent) came out at 0.0426.

TTGACCAGCGTCCCCAAGCCGT: the sensor-assay potency score (higher = more potent) was -1.42.

The next experiment concerns the target EPAS1. The experiment is described as above. As to conditions: shRNA.
Turning to TTTGGCAACAACAATAACGAGG, the sensor-assay potency score (higher = more potent) was -0.434.

On to TAGAACACCTCCGTCTCCTTGC, for which the sensor-assay potency score (higher = more potent) stood at 0.306.

For the sequence TTGTTGTAGACTTTCACCTGGC, the sensor-assay potency score (higher = more potent) worked out at 0.403.

Sequence TCTGTGGACATGTCTTTGCTTT displayed a sensor-assay potency score (higher = more potent) of -0.503.

In turn, TTAGCTGGAAGTCTTCCCCGTC came in with a sensor-assay potency score (higher = more potent) of -0.236.

TTTGTCATGGCACTGAAGCAGT came in with a sensor-assay potency score (higher = more potent) of -0.635.

As to TAGTTGACACACATGATGCACT, the sensor-assay potency score (higher = more potent) is -0.913.

TACAAGTTGTCCATCTGCTGGT gave a sensor-assay potency score (higher = more potent) of 0.354.

On to TTTTCTGACAGAAAGATCATGT, for which the sensor-assay potency score (higher = more potent) stood at 0.329.

Take TAGTATGGACAGTTGTGTGTGA: the sensor-assay potency score (higher = more potent) is -0.0372.

For TTGCTCTTCATACTCCAGCTGT, the sensor-assay potency score (higher = more potent) is -0.454.

TTGGGTGAACTTATCATTGGGT had a sensor-assay potency score (higher = more potent) of 0.697.

For the sequence TCACACATGATGATGAGGCAGG, the sensor-assay potency score (higher = more potent) is -0.0655.

As to TTCATGTCCATGCTGTGGCGGC, the sensor-assay potency score (higher = more potent) is -0.685.

Sequence TTCAGCTTCAGCTTGTTGGAGA registered a sensor-assay potency score (higher = more potent) of -0.377.

On to TTAGAAGTCATTGAAGGTGGGG, for which the sensor-assay potency score (higher = more potent) was found to be 0.712.

In turn, TTTCAGGTACAAGTTGTCCATC yielded a sensor-assay potency score (higher = more potent) of -1.4.

Regarding TTCACCTCACAGTCATATCTGG, the sensor-assay potency score (higher = more potent) was -0.278.

As to TTGAGGTTGACAGTACGGCCTC, the sensor-assay potency score (higher = more potent) is -0.329.

Turning to TTTAAGAACATTTCAGAACAGG, the sensor-assay potency score (higher = more potent) was -0.533.
